Data as given in PubChem BioAssay AID624256 (NMMLSC, 2012).
Screen size: about 360,000 compounds; about 3,700 (1%) were called active. Not shown: some 2% with an inconclusive outcome.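 Rule for the calls: active = normalized GFP-positive differentiation at or above the plate's own cutoff, the solvent-only control mean plus 3 SD; inconclusive = no clear call, values can overlap the other calls; inactive = the rest.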 This excerpt belongs to a sample that is enriched for actives.

assay: induction of myeloid progenitor differentiation, primary screen, cell-based, flow cytometry, MLPCN library (AID 624256); conditions: ER-HoxA9 myeloid progenitors, lysozyme-GFP differentiation, at 10 µM; GFP+ MAC1+ double positive: measured here: differentiation confirmed by MAC1 staining, stronger effect = higher value; normalized GFP-positive differentiation: stronger effect = higher value;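 for GFP+ MAC1+ double positive: cells exposed to compound for four days before flow analysis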;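 for normalized GFP-positive differentiation: cells exposed to compound for four days before flow analysis; 0% = DMSO wells and 100% = fulvestrant positive control at 5 µM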

SMILES	GFP+ MAC1+ double positive [%]	outcome	normalized GFP-positive differentiation
Cc1cccc(C)c1NC(=O)C(c1cccc(F)c1)N1CCN(C)CC1 (stereo not given)	2.3	inactive	–
COc1cnc(-c2ccccn2)nc1Oc1ccc(C(C)(C)C)cc1	12.1	–	308% (active)
CCSc1nc(-c2ccc(OC)cc2)cc(-c2ccc(OC)cc2)c1C#N	7.7	inactive	–
CC(C)(C)C1CCC(=O)N2CCC[C@]2(c2ccccc2)C1 (stereo not given in full)	1	inactive	–
CN(CCO)C(=O)c1nc[nH]c1C(=O)N(C)Cc1ccccc1	0.2	inactive	–
O=C(c1ccc(Oc2ccc(Cl)cc2)c([N+](=O)[O-])c1)N1CCCC1	0.9	inactive	–
CCOC(=O)C1=CC[C@@H](c2ccccc2)N(S(=O)(=O)c2ccc(C)cc2)[C@H]1c1ccc(CC)cc1	0.9	inactive	–
O=C1CCNCCN1[C@H](CO)Cc1ccccc1	1.1	inactive	–
CC(C)CNC(=O)C1(C)CCCN1C(=O)CSc1ccccc1 (stereo not given)	1.4	inactive	–
COc1ccc2nc(N3CCN(C(=O)c4ccc([N+](=O)[O-])o4)CC3)sc2c1	7.3	–	33.6% (active)
O=C(CC[C@H]1O[C@@H](n2ccc(=O)[nH]c2=O)[C@H](O)[C@@H]1O)N[C@H](Cc1ccccc1)C(=O)NCCCN1CCCC1=O	0.7	inactive	–
CC(C)(O)C#Cc1ccc(CNC[C@H]2O[C@@H](n3cnc4c(=O)[nH]c(N)nc43)[C@H](O)[C@@H]2O)s1	0.8	inactive	–
Cc1ccc(C)c(S(=O)(=O)N2CCN(c3ncnc4sccc34)CC2)c1	2.8	–	41.1% (active)
COC(=O)[C@@]12C[C@@H](CC(=O)NCc3cccc(C(F)(F)F)c3)C(=O)N(Cc3ccco3)C1=CCC(C)(C)C2	3.5	inactive	–
CC(=O)Nc1cc(-c2cccc(CO)c2)cn2c(-c3cccc(C(F)(F)F)c3)cnc12	0.8	inactive	–
Cc1ccccc1OCC(=O)NCC(=O)OCC(=O)c1ccc2ccccc2c1	3.6	–	24.5% (active)
CC(CNC(=O)c1ccc(Br)o1)NC(=O)c1ccc(Br)o1 (stereo not given)	4.1	inactive	–
CCC(C(=O)OC)n1cnc2scc(-c3ccc(C)cc3)c2c1=O (stereo not given)	0.9	inactive	–
Cc1ccc(Cc2c(-c3ccco3)nc3ccc(Cl)cn23)cc1	0.7	inactive	–
O=C(NCc1cccnc1)c1cc(C2CCCCN2C(=O)CCc2ccccc2)on1 (stereo not given)	0.7	inactive	–
O=c1nc(NO)ccn1C1CCCO1 (stereo not given)	1.8	inactive	–
Cc1cc2nc(-c3ccc(F)cc3)c(Cc3ccsc3)n2c(C)c1Br	1.3	inactive	–
Cc1ccc(Nc2nc(N)nc(CSc3nnc(C)s3)n2)cc1	0.4	inactive	–
Cc1ccc(C(=O)NNC(=O)c2ccncc2)cc1S(=O)(=O)N1CCCCC1	0.5	inactive	–
CCc1nc2c(OCCOc3ccc(F)cc3)cccn2c1N(C)C(=O)c1ccccc1F	0.6	inactive	–
CN(C)c1nccc(NCc2ccccc2)c1C#N	0.2	inactive	–
CCOC(=O)CC(=O)CSc1nc(-c2ccccc2)cc(-c2ccc(Cl)cc2)c1C#N	26.9	–	14.9% (active)
CSc1ncccc1C(=O)NCc1ccccc1Cl	0.9	inactive	–

SMILES	GFP+ MAC1+ double positive [%]	outcome	normalized GFP-positive differentiation
Cc1ccc(S(=O)(=O)N2CC[C@H]3[C@@H](C2)C(=O)C[C@@H](c2ccccc2)N3S(=O)(=O)c2ccc(C)cc2)cc1	2.5	inactive	–
COc1ccc2nc(-c3ccccn3)ccc2c1	0.3	inactive	–
O=C(Nc1ccc2sc3ccccc3c(=O)c2c1)c1ccccc1Cl	0.3	–	12.5% (active)
COc1ccc(C2OC(CCc3ccccc3)Cc3[nH]c(=S)[nH]c(=O)c32)cc1 (stereo not given)	1.5	inactive	–
CCc1nc2ccc(C(=O)NC3CCN(Cc4ccccc4)CC3)cn2c1N(CC)CCOC	1.3	inactive	–
Cc1cc(Br)cn2c(Cc3ccsc3)c(-c3ccc(C#N)cc3)nc12	2	inactive	–
Cc1ccc(Nc2nnc(SC(C)C(=O)NC3CC3)s2)cc1 (stereo not given)	0.7	inactive	–
O=C(NC(c1ccc(-c2ccccc2)cc1)c1cnccn1)C1CCN(CCOc2ccc(Cl)cc2Cl)CC1 (stereo not given)	1.7	inactive	–
CCOc1ccc(CCN2C(=S)N([C@@H](CC(C)C)CN3CCC[C@@H]3CN3C(=S)NC[C@@H]3Cc3ccc(O)cc3)C[C@@H]2Cc2ccc(O)cc2)cc1	0.7	inactive	–
Cc1ccc(S(=O)(=O)C(C#N)c2nc3ccccc3nc2N2CCCC2)cc1C (stereo not given)	1.7	–	59% (active)
COc1ccc(NC(=O)[C@H](NC(=O)[C@@H]2Cc3ccccc3CN2)c2ccccc2)cc1	3.2	inactive	–
COc1ccc(Cn2c(=O)oc3ccccc32)cc1	0.5	inactive	–
Cc1ccc(NC(=O)CCN2C(=O)c3ccccc3C2=O)cc1C	0.6	inactive	–
CC1(C(=O)NS(=O)(=O)Cc2cccc(Cl)c2)CCN1C(=O)Cc1ccc(Cl)cc1Cl (stereo not given)	0.5	inactive	–
Cc1ccc(NC(=O)C(C)OC(=O)Cc2c[nH]c3ccccc23)cc1S(=O)(=O)N1CCOCC1 (stereo not given)	1	–	9.47% (active)
O=S1(=O)CC(N2CCN(Cc3ccccc3F)CC2)CN1Cc1cn(Cc2cccc(C(F)(F)F)c2)nn1 (stereo not given)	1	inactive	–
O=C1Nc2ccc(Br)cc2/C1=N/N=C/C1=C(N2CCOCC2)C(=C\c2ccccc2)/CC1	0.4	inactive	–
COc1cc(-c2noc(C3CCCN(S(=O)(=O)c4cccc(Cl)c4)C3)n2)cc(OC)c1OC (stereo not given)	16.1	–	28.5% (active)
CCOC(=O)C(C(=O)OCC)C(C#N)c1ccccc1 (stereo not given)	3.3	–	9.91% (active)
Cn1c(CCC(=O)OCC(=O)NCc2ccccc2Cl)nc(=O)c2ccccc21	34.4	–	369% (active)
N#C/C(=C\C1=C(N2CCOCC2)C(=C\c2ccccc2)/CC1)C(=O)Nc1ccccc1F	11.3	–	127% (active)
CC(C)(C)NC(=O)C(CCc1ccccc1)n1c(=O)c(-c2ccccc2)nc2ccccc21 (stereo not given)	3.2	inactive	–
CC(C)(C)N1C(=O)c2c(C(=O)OCc3ccccc3)[nH]c(-c3ccccc3)c2C1=O	1.4	inactive	–
N#C/C(=C/c1ccc(N2CCOCC2)o1)C(=O)N1CCOCC1	0.4	inactive	–
CCc1ccc(NC(=O)C(=O)NNC(=O)c2cccs2)cc1	1.8	inactive	–
O=S1(=O)CC(N2CCN(CCO)CC2)CN1C1CCCC1 (stereo not given)	1	inactive	–
COc1ccc(N2CCN(c3ccc([N+](=O)[O-])nc3)CC2)cc1	0.9	inactive	–
